Rows were chosen to be rich in hits. Some 11% of all compounds tested hit in one or more screens of this group.
AmpC detergent: qHTS Inhibitors of AmpC Beta-Lactamase (assay with detergent); P00811; 0.041% of 370,000 active; Potency, µM (highest dose often 114 µM), actives largely listed as inhibitors; AmpC hydrolysis of nitrocefin, absorbance 480 nm, 0.01% Triton; also: nearly all actives have a fitted effect of over 25% in size
Target sequence (P00811 whole entry, looked up): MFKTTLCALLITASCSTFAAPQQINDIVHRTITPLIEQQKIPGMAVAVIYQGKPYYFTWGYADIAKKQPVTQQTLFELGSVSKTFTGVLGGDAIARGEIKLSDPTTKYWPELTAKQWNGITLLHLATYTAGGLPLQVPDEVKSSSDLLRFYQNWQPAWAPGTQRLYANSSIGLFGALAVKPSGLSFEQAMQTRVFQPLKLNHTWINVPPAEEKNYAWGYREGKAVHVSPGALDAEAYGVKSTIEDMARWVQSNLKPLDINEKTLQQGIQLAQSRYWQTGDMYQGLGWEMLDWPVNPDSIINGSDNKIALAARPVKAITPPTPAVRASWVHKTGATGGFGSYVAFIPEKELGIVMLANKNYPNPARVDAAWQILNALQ
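20 mM phosphate pH 7.0 + 0.01% (detergent screen) or 0.0001% Triton X-100; 5.3 nM AmpC reagent; cpd preinc 15 min RT; nitrocefin (800 uM stock) to start; A480 q20 s × 4 min; Activity was normalised to no-enzyme and no-compound control wells.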
Pf growth 48h: Primary qHTS for delayed death inhibitors of the malarial parasite plastid, 48 hour incubation; P. falciparum luciferase growth in erythrocytes, 48 h; Potency, µM (titrated, usually from 28.7 µM), actives largely listed as inhibitors; 5.9% of 310,000 active; AID 504832, 2011
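Parasite viability was followed by luminescence of a genomically integrated firefly luciferase. Cultures held 0.1% parasitemia at 2% hematocrit (final), incubated under 5% CO2 at 37 C.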
AmpC no deterg: qHTS Inhibitors of AmpC Beta-Lactamase (assay without detergent); Potency, µM (top dose mostly 57.1 µM), most hits filed as inhibitors; AmpC nitrocefin hydrolysis, absorbance 480 nm, 0.0001% Triton; 0.52% of 330,000 active; P00811; also: nearly all actives have a fitted effect of over 20% in size
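20 mM phosphate pH 7.0 + 0.01% (detergent screen) or 0.0001% Triton X-100; 5.3 nM AmpC reagent; cpd preinc 15 min RT; nitrocefin (800 uM stock) to start; A480 q20 s × 4 min; Activity was normalised to no-enzyme and no-compound control wells.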
AMA1-RON2 inh: qHTS for Inhibitors of AMA1-RON; Towards Development of Antimalarial Drug Lead: Primary Screen | Plasmodium falciparum AMA1 (3D7) - RON2 peptide interaction | AlphaScreen AMA1-biotinylated RON2 peptide binding | Potency, µM (titrated, usually from 58.2 µM), hits mostly inhibitors | 0.2% of 360,000 active; also: nearly all actives have a fitted effect of over 45% in size
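AMA1 (3D7) with his tag at 25 nM final met compounds first, then biotinylated RON2 peptide at 25 nM; detection used donor plus acceptor beads, 10 µg/mL apiece, read by AlphaScreen after 30 min at room temperature.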
HCV inhibitor: qHTS Assay for Inhibitors of Hepatitis C Virus (HCV). Huh7.5.1 HCVcc-Cre infection, luciferase reporter, 44 h. Potency, µM (titrated, usually from 41.8 µM), hits mostly inhibitors. 3.4% of 340,000 active. AID 651820, 2012
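Infectious HCV cell culture screen: compound-treated cells (1,000/well, pre-plated 4 h) are infected with HCVcc-Cre at roughly 0.5 moi and grown 44 h. Infection is quantified by luciferase signal after 15 min substrate incubation at room temperature.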
Pf growth 96h: Primary qHTS for delayed death inhibitors of the malarial parasite plastid, 96 hour incubation; P. falciparum luciferase reporter growth, 96 h; Potency, µM (series often up to 28.7 µM), actives largely listed as inhibitors; 6.9% of 320,000 active; AID 504834, 2011
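Delayed-death screen, second-generation endpoint: infected erythrocytes, 2% hematocrit, 0.05% parasitemia final; 96 hours at 37 C, 5% CO2; luciferase detection reagent; luminescence decrease equals reduced growth.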
Of the large screens only hits and unclear results are named; the others gave an inactive call. Calls follow the shape of the dose curve; as a rule, active = well fitted curve in the direction sought with a large enough effect; inconclusive = small, poorly fitted or top-dose-only effect, or another doubt; inactive = no such curve, though single readings can be large; an effect the other way counts as inactive or inconclusive.

COc1ccc(Nc2c(-c3ccc(C)o3)nc3cc(C)ccn23)cc1	none (no result: Pf growth 48h, AmpC no deterg, AMA1-RON2 inh, HCV inhibitor, Pf growth 96h)
Cc1ccc2oc(=O)c3cc(C(=O)N4CCN(c5ccccc5)CC4)sc3c2c1	none (no result: Pf growth 48h, AmpC no deterg, AMA1-RON2 inh, HCV inhibitor, Pf growth 96h)
O=C(NCc1cccc(C(F)(F)F)c1)c1cc(-c2ccccc2)nn1CC1CC(c2cccnc2)=NO1 (stereo not drawn)	none (no result: AmpC detergent, Pf growth 48h, AmpC no deterg, Pf growth 96h)
O=C(Nc1ccnn1C1CCN(Cc2cc3ccccc3[nH]2)CC1)C1CCOC1 (stereo not drawn)	Pf growth 96h 5.2µM (no result: AMA1-RON2 inh, HCV inhibitor)
Cc1ccccc1-c1cc(C(=O)NCc2cccc(C(F)(F)F)c2)n(CC2CC(c3cccnc3)=NO2)n1 (stereo not drawn)	HCV inhibitor 8.91µM (no result: AmpC detergent, Pf growth 48h, Pf growth 96h)
Cc1sc2ncnc(SCC(=O)N3CCN(C(=O)c4ccco4)CC3)c2c1C	none (no result: AmpC detergent, Pf growth 48h)
Cc1c(CN2CCC(n3nccc3NC(=O)C3CCOC3)CC2)[nH]c2ccccc12 (stereo not drawn)	none (no result: HCV inhibitor)
Cc1ccc2c(c1C)NC(=O)CC2c1ccc(Cl)cc1Cl (stereo not drawn)	none (no result: Pf growth 48h, AmpC no deterg, AMA1-RON2 inh, HCV inhibitor, Pf growth 96h)
O=C(Nc1ccnn1C1CCN(Cc2cccc(OCCO)c2)CC1)C1CCOC1 (stereo not drawn)	Pf growth 96h 5.2µM
Cc1cnc(CN(C)C(=O)c2cc(COc3c(F)cccc3F)on2)[nH]1	Pf growth 48h 4.1µM
Cc1ccc(OCC(=O)Nc2ccc3c(c2)nc(CCNC(=O)c2ccco2)n3C)cc1	none (no result: Pf growth 48h, AmpC no deterg, AMA1-RON2 inh, HCV inhibitor, Pf growth 96h)
Cc1ccc(C)n1-c1nnc(N2CCCC(C(=O)NCc3cccc(Cl)c3)C2)s1 (stereo not drawn)	none (no result: Pf growth 48h, AmpC no deterg, AMA1-RON2 inh, HCV inhibitor, Pf growth 96h)
Cc1c(Cl)cccc1NC(=O)NCCOCCn1c(=O)oc2ccccc21	none (no result: Pf growth 48h, AmpC no deterg, AMA1-RON2 inh, HCV inhibitor, Pf growth 96h)
CN(c1ccc(OCC(=O)N2CCCCC2)cc1)S(=O)(=O)c1cccs1	Pf growth 96h inconclusive
O=C(OCC(=O)N1CCN(c2ccccc2)CC1)c1ccc2ncsc2c1	Pf growth 96h 11.7µM (no result: Pf growth 48h)
Cc1ccccc1-c1cc(C(=O)NCc2ccc3c(c2)OCO3)n(CC2CC(c3cccnc3)=NO2)n1 (stereo not drawn)	Pf growth 48h inconclusive, Pf growth 96h 4.15µM
Cc1ccc(NC(=O)c2cc(S(=O)(=O)N(C)C3CCCCC3)ccc2F)cc1C	none (no result: Pf growth 48h, AmpC no deterg, AMA1-RON2 inh, HCV inhibitor, Pf growth 96h)
CCOC(=O)C1=C(C)N(C[C@@H]2CC[C@@H](Cc3ccc(-c4ccccc4)cc3)O2)C(=O)NC1c1ccc(SCc2ccco2)c([N+](=O)[O-])c1 (stereo partly drawn)	AmpC no deterg 7.94µM, HCV inhibitor inconclusive (no result: AmpC detergent, Pf growth 48h, Pf growth 96h)
Cc1c(C(=O)Nc2cccc(Cl)c2)c2ccccn2c1CCc1ccncc1	HCV inhibitor inconclusive, Pf growth 96h inconclusive
Cc1cc(C(=O)CN2C(=O)NC3(CCCc4ccccc43)C2=O)c(C)n1Cc1cccs1 (stereo not drawn)	none (no result: Pf growth 48h, Pf growth 96h)
O=C(CCCn1c(=S)[nH]c2cc3c(cc2c1=O)OCO3)N1CCN(c2ccc(Cl)cc2)CC1	HCV inhibitor 13µM
C=Cc1ccc(Cn2nc(-c3ccc(C)c(S(=O)(=O)N(CC)CC)c3)ccc2=O)cc1	none (no result: Pf growth 48h, AmpC no deterg, AMA1-RON2 inh, HCV inhibitor, Pf growth 96h)
CC(=O)Nc1nonc1-c1nnc(SCC(=O)Nc2ccc(C)cc2C)n1C	none (no result: Pf growth 48h, AmpC no deterg, AMA1-RON2 inh, HCV inhibitor, Pf growth 96h)
COC(=O)c1ccc2c(=O)n(CCCN3CCCC3=O)c(=S)[nH]c2c1	Pf growth 48h 12µM, HCV inhibitor inconclusive
CC[C@H](C)[C@H](NC(=O)OCc1ccccc1)C(=O)OCC(=O)N1CCN(c2ccc(OC)cc2)CC1	HCV inhibitor 12.6µM (no result: AmpC detergent, Pf growth 48h, AmpC no deterg, Pf growth 96h)
CC1CC(C)CN(C(=O)C2CCCN(c3ncnc4c3nc3n4CCCCC3)C2)C1 (stereo not drawn)	Pf growth 48h inconclusive
O=P(Oc1ccccc1)(Oc1ccccc1)C(Nc1ccccc1)c1ccccc1 (stereo not drawn)	Pf growth 48h inconclusive, Pf growth 96h 1.7µM
CN1CCN(C2=Cc3ccc(Cl)cc3Sc3ccc(F)cc32)CC1	Pf growth 48h 13.1µM, HCV inhibitor inconclusive, Pf growth 96h 11.7µM
CCOC(=O)Nc1ccc2c3c(cccc13)-c1ccccc1-2	HCV inhibitor 10µM (no result: AmpC detergent, Pf growth 48h, AmpC no deterg, Pf growth 96h)
O=C(c1ccc(F)cc1)C1CCN(CCn2c(=S)[nH]c3ccccc3c2=O)CC1	Pf growth 48h 3.79µM, Pf growth 96h 4.26µM (no result: AMA1-RON2 inh, HCV inhibitor)
COc1ccc(CCNC2CC(=O)N(CCc3ccc(OC)c(OC)c3)C2=O)cc1 (stereo not drawn)	Pf growth 96h 4.65µM (no result: Pf growth 48h)
CCCN1CCc2nc(N3CCN(c4ncccn4)CC3)ncc2C1	none (no result: Pf growth 48h, AmpC no deterg, AMA1-RON2 inh, HCV inhibitor, Pf growth 96h)
O=C(CN1C(=O)COc2ccc(S(=O)(=O)N3CCCCCC3)cc21)N1CCN(c2ccc(F)cc2)CC1	none (no result: Pf growth 48h, AmpC no deterg, AMA1-RON2 inh, HCV inhibitor, Pf growth 96h)
O=C(COc1ccccc1)N1CCN(CC(O)COc2ccccc2)CC1 (stereo not drawn)	Pf growth 96h 14.7µM
O=S(=O)(NCCS(=O)(=O)N1CCN(c2cccc(Cl)c2)CC1)c1ccc(F)cc1	none (no result: Pf growth 48h, AmpC no deterg, AMA1-RON2 inh, HCV inhibitor, Pf growth 96h)
CC(C)(C)OC(=O)N1CCC(c2c(C(=O)NC3CCCCC3)cnn2-c2cccc(F)c2)CC1	none (no result: Pf growth 48h, AmpC no deterg, AMA1-RON2 inh, HCV inhibitor, Pf growth 96h)
O=C(Nc1ccc2ccccc2c1)[C@@H]1C[C@H]1[C@@H](NP(=O)(c1ccccc1)c1ccccc1)c1ccccc1	Pf growth 48h 9.3µM, Pf growth 96h inconclusive
Cc1ccc(S(=O)(=O)NCC(c2ccco2)N2CCN(c3ccccc3F)CC2)cc1 (stereo not drawn)	none (no result: Pf growth 48h, AmpC no deterg, AMA1-RON2 inh, HCV inhibitor, Pf growth 96h)
